The results in this text go back to PubChem BioAssay.

Values joined by “and” are separate entries in the source; they are usually repeats but may differ in a detail not shown here. Identical values can stand only once. Results filed as inconclusive are left out. Some structures have more than one record in an assay (separate samples or runs), and their calls can disagree. Active and inactive are the calls of the source. Unless noted, no rule for the calls is given here.

Experiment [1] can be described thus: compounds altering viability of human ES cells (AID 493140).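 Also: cells exposed to compounds for four days before counting.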 As to conditions: human embryonic stem cell survival screen; stronger effect = higher value.
Experiment [2] deals with Neuropilin-2 / VEGF-C interaction (human). In words: small molecules blocking Neuropilin-2/VEGF-C interaction – biochemical, microplate binding format, z-score (AID 743281). As to conditions: microplate NRP2/VEGF-C binding assay; stronger effect = lower value.
Experiment [3] can be described thus: stimulators of insulin release from INS-1E, primary screen, cell-based, 5 mM glucose, NPC library (AID 1117329;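 active = compound raises insulin release from rat beta cells at 5 mM glucose, no numeric limit stated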). As to conditions: rat INS-1E insulin secretion, at 10 µM, stronger effect = higher value.
Experiment [4] in a line: growth inhibition of GSK3B-pretreated HCT116 cells – cell-based, CellTiter-Glo, 0.2 to 20 µM (AID 1117336;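 active = compounds lowering colon cancer cell viability after pretreatment blocking the GSK3B kinase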). The note with it: HCT116 viability after GSK3B inhibitor, at 20 µM, stronger effect = higher value.
Experiment [5] can be described thus: inhibition of endothelial tube formation, primary screen, imaging, VEGF stimulated, CD31 staining, tube area, NPC library (AID 1117340;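 active = compound that reduces growth-factor-driven endothelial tube area in a mixed cell culture, no cutoff stated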). As to conditions: VEGF-stimulated ADSC/ECFC co-culture, at 10 µM, stronger effect = higher value.
Experiment [6] in a line: GLP1 release stimulators, primary, NCI-H716, NPC library (AID 1117341;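 active = compound raises GLP1 secretion from the human gut endocrine cells, with no numeric limit stated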). As to conditions: NCI-H716 cells, at 10 µM, stronger effect = higher value.
A short description of experiment [7]: HCT116 colon cancer cell growth inhibition, primary screen, CellTiter-Glo luminescence, NPC library (AID 1117342;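 active = compounds that lower survival of HCT116 colon cancer cells in the luminescence readout, no numeric limit stated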). The note with it: at 20 µM (top of the series).
The nature of experiment [8]: reduced SW480 viability measured with CellTiter-Glo, NPC library, primary (AID 1117343;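 active = compounds that lower viability of the colon cancer cells in the luminescence readout, with no numeric limit stated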). As to conditions: CellTiter-Glo luminescence; at 20 µM (top of the series) unless noted.
Experiment [9] can be described thus: NPC library primary testing for decreased DLD-1 cell viability via CellTiter-Glo (AID 1117346;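 active = compounds that lower survival of DLD-1 colon cancer cells in the luminescence readout, no cutoff given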). As to conditions: DLD-1 viability, CellTiter-Glo luminescence; at 20 µM (top of the series).
In the next experiment the test system is F380Y/beta1. In words: BK channel mutant inhibitors and activators – cell-based, U2OS BacMam, thallium flux, beta subunits, selectivity assay, profiling panel (AID 1259406;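 active = thallium flux through the channel raised or lowered by more than 3 SD from vehicle-only wells, actives on both sides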;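 also: initial slope of Thallos dye fluorescence rise after thallium is added; log ratio against the mean of 0.3% DMSO vehicle wells on the same plate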). As to conditions: U2OS BacMam BK variants, at 30 µM.
The next experiment deals with F380Y/beta4. The experiment is described as above. As to conditions: U2OS BacMam BK variants, at 30 µM.
Another experiment relates to R275C/beta4. The experiment is described as above. As to conditions: U2OS BacMam BK variants, at 30 µM.
For a further experiment, the system named is R275C/Slo1WT/beta2. Described as above. As to conditions: U2OS BacMam BK variants, at 30 µM.
Experiment [10] can be described thus: viability loss in pontine glioma line – cell-based, JHH-DIPG-1, MIPE4.0, CellTiter-Glo, qHTS, dose response (AID 1347062; cut-off not given, nearly all actives have AC50 up to about 27 µM). The note with it: JHH-DIPG-1 viability, CellTiter-Glo ATP luminescence.
Experiment [11] in a line: growth inhibition of DIPG cells – cell-based, MIPE4.0 library, CellTiter-Glo luminescence, qHTS (AID 1347066; cut-off not given, nearly all actives have AC50 up to about 30 µM;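 also: cells exposed to compound for 48 hours before readout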). The note with it: SU-DIPG-VI viability, CellTiter-Glo ATP luminescence.
The nature of experiment [12]: blockers of cellular phospholipid synthesis – cell-based, LOPAC library, screen 4, primary screen (AID 1347384). As to conditions: animal cells, phospholipid biosynthesis inhibition screen; at 10 µM.
The target of experiment [13] is ATP-dependent translocase ABCB1 (Homo sapiens) (UniProt P08183). In words: P-glycoprotein substrate transport blockade – cell-based (AID 377; in the data active = fluorescence slope change above about 50%). The note with it: MDR1-expressing cells, fluorescent substrate accumulation slope; stronger effect = higher value; concentration not given here.
Chain of ATP-dependent translocase ABCB1 (Homo sapiens) (P08183 whole entry, looked up): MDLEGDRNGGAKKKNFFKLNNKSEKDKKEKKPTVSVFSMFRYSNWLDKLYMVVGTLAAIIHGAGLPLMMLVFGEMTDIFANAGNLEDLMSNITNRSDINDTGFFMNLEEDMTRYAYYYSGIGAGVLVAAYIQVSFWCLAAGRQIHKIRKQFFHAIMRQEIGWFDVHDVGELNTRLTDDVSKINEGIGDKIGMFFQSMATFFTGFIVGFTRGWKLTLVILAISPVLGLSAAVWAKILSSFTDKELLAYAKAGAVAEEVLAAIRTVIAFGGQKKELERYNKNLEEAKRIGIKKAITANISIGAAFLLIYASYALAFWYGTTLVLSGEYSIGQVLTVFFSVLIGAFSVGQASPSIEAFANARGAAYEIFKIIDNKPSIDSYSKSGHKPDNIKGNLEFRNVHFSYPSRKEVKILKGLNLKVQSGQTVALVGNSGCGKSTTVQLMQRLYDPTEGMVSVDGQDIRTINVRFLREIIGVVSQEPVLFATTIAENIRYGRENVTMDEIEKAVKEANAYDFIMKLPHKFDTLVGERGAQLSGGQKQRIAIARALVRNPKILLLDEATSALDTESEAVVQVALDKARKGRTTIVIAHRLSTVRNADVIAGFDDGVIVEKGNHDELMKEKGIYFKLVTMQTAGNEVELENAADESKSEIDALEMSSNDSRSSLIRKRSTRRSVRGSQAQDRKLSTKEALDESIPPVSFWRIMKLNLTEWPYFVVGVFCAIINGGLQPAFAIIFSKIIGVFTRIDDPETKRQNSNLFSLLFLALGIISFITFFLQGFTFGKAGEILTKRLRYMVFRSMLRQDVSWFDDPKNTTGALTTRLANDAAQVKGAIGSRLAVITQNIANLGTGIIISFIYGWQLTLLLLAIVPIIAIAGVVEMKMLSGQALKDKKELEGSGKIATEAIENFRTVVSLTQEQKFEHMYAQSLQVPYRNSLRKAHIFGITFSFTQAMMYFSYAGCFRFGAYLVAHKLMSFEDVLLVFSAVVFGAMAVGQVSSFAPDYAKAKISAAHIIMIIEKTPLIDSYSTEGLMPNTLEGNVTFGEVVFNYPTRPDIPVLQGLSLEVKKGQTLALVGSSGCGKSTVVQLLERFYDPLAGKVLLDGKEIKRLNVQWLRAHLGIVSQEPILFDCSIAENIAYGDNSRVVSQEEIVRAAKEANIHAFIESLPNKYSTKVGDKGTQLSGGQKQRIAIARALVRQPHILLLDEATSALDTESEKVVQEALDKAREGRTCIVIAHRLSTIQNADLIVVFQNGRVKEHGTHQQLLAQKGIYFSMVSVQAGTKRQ
Experiment [14] in a line: blockers of polyQ-driven CASP3 activation – cell-based (AID 1583). As to conditions: polyglutamine-induced caspase-3 activation, cell assay; stronger effect = higher value;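 tested at 10 µM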.
The nature of experiment [15]: compounds altering circadian rhythm period length – cell-based, LOPAC library, luminescence reporter (AID 2774).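 Also: values are relative to mean of DMSO wells on each plate.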 The note with it: circadian reporter cells, at 7 µM, actives lie on both sides.

Turning to `C[N+]1(C)CCC(OC(=O)C(O)(c2ccccc2)C2CCCC2)C1` (configuration not stated), the survival in [1] is 3.83 (inactive). For the same compound, in experiment [2], the z-score was -0.121 (inactive). The insulin secretion stimulation in [3] was 1.8% (inactive). In addition, the viability decrease in experiment [4] was -4% (inactive). Also, the tube area decrease in experiment [5] is -0.8% (inactive). Further, in experiment [6], the GLP1 secretion stimulation was -0.5% (inactive). Moreover, the inhibition of viability in experiment [7] was 11.3% (inactive). The results for the viability decrease (inhibition) in [8] and in [9] were -15.2% (inactive) and 2% (inactive), respectively. In addition, the log fold change Tl+ flux was 0.0124 (inactive) and -0.000209 (inactive) with F380Y/beta1; -0.00589 (inactive) and 0.00112 (inactive) in the experiment on F380Y/beta4; 0.0451 (inactive) and -0.0272 (inactive) with R275C/beta4; 0.0815 (active) and 0.0504 (inactive) with R275C/Slo1WT/beta2.

For `O=S(=O)(c1cccc2cnccc12)N1CCCNCC1`, the survival in experiment [1] is 467 (active). Besides, the insulin secretion stimulation in experiment [3] was 4.95% (inactive). Besides, in [4], the viability decrease was 18.1% (inactive). In addition, the tube area decrease in experiment [5] was -19.8% (inactive). Moreover, the GLP1 secretion stimulation in experiment [6] was -2.6% (inactive). The inhibition of viability in experiment [7] was 24.3% (inactive). Further, the viability decrease (inhibition) in experiment [8] is -4.3% (inactive); in [9], 15.4% (inactive). Also, the outcome in experiment [10] and in experiment [11] was inactive.

For the compound `CC(C)c1c(C(=O)Nc2ccccc2)c(-c2ccccc2)c(-c2ccc(F)cc2)n1CC[C@@H](O)C[C@@H](O)CC(=O)O`, the insulin secretion stimulation in [3] is 3.7% (inactive). For the same compound, the viability decrease in experiment [4] is 95.5% (active). Further, the tube area decrease in experiment [5] is 67.8% (active). Also, in experiment [6], the GLP1 secretion stimulation was 5.8% (inactive). For the same compound, the inhibition of viability in experiment [7] was 81.6% (active). For the same compound, the values for the viability decrease (inhibition) in experiment [8] and in [9] were 96.3% (active) and 68.1% (active), respectively. In experiment [12], the result was inactive.

For `CC(C)(C)CC(C)(C)c1ccc(OCCOCC[N+](C)(C)Cc2ccccc2)cc1`, in experiment [13], the fluorescence slope change is 152% (active). The inhibition in [14] is 70.8%. Moreover, in [1], the survival is 0.167 (inactive). Further, the insulin secretion stimulation in experiment [3] was 4.2% (inactive). Moreover, the viability decrease in experiment [4] was 102% (active). In addition, the tube area decrease in [5] is 110% (active). In addition, in experiment [6], the GLP1 secretion stimulation is 89.6% (active). In [7], the inhibition of viability is 103% (active). Moreover, the viability decrease (inhibition) in [8] was 145% (active); in experiment [9] it was 106% (active).

As for `COc1ccc(-c2nc3ccc(C4=NNC(=O)CC4C)cc3[nH]2)cc1` (configuration not stated), the insulin secretion stimulation in experiment [3] was 2.8% (inactive). In addition, in [4], the viability decrease was 18.3% (inactive). In experiment [5], the tube area decrease is 80.8% (active). The GLP1 secretion stimulation in experiment [6] was 6.8% (inactive). The inhibition of viability in experiment [7] was 61.7% (active). Also, the viability decrease (inhibition) in experiment [8] was 43% (inactive); in experiment [9] it was 52.3% (active). Moreover, the result in [10] and in experiment [11] was inactive.

Take `CS(=O)(=O)c1ccc([C@@H](O)[C@@H](CF)NC(=O)C(Cl)Cl)cc1`: in experiment [1], the survival was 1.92 (inactive). The insulin secretion stimulation in [3] is 1.8% (inactive). The viability decrease in [4] was -7.1% (inactive). Besides, in experiment [5], the tube area decrease was 10.2% (inactive). The GLP1 secretion stimulation in experiment [6] was 0.9% (inactive). In addition, the inhibition of viability in experiment [7] is 14.2% (inactive). The viability decrease (inhibition) in experiment [8] was 17.1% (inactive); in experiment [9], 13.6% (inactive).

Regarding `Cc1ccc(/C(=C\CN2CCCC2)c2ccccn2)cc1`, in [13], the fluorescence slope change is 91.4% (active). Moreover, the inhibition in experiment [14] came out at 21.1%. Besides, the period change in [15] is 0.045 h (inactive). For the same compound, the survival in experiment [1] is 11.5 (inactive). In [3], the insulin secretion stimulation was 24% (active). In experiment [4], the viability decrease is -2.3% (inactive). Also, the tube area decrease in experiment [5] is -2.9% (inactive). In addition, the GLP1 secretion stimulation in experiment [6] is -2.1% (inactive). Moreover, the inhibition of viability in experiment [7] is -50.9% (inactive). For the same compound, the viability decrease (inhibition) in experiment [8] is 6.5% (active); in experiment [9], -45.1% (inactive). Further, in [12], the outcome was inactive.

Regarding `O=C(O)c1cn(C2CC2)c2cc(N3CCNCC3)c(F)cc2c1=O`, the fluorescence slope change in experiment [13] was 54.5% (active). The inhibition in experiment [14] is 8.05%. The survival in [1] was 20.5 (inactive). Also, the insulin secretion stimulation in experiment [3] was -0.6% (inactive). In addition, in [4], the viability decrease is -4.5% (inactive). For the same compound, in experiment [5], the tube area decrease was -29.4% (inactive). Moreover, the GLP1 secretion stimulation in experiment [6] was 1.9% (inactive). Moreover, in experiment [7], the inhibition of viability was 8.6% (inactive). Further, the viability decrease (inhibition) was 12.3% (inactive) in experiment [8] and -5% (inactive) in [9]. Further, the result in experiment [10] and in [11] was inactive.
